The text below walks through data of PubChem BioAssay.

Values joined by “and” are separate entries in the source; they are usually repeats but may differ in a detail not shown here. Identical values can stand only once. Where a structure was tested more than once in an assay, its records may differ in their call. Active and inactive are the calls of the source.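 Rule for the calls, unless noted: active = mean z-score across replicates of 1.96 or higher in either the MELAS or the Rieske mutant cell line; inactive = the rest.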

The first assay is described as follows: viability loss with induced miR-34 in A549 – imaging, A549 dox-inducible miR-34, nuclei and caspase counts, primary screen (AID 1347080). To be noted: A549 miR-34 inducible, Hoechst nuclei count, 48 h; measured here: total cells without miR-34 induction.
Consider `O=C1C(CCS(=O)c2ccccc2)C(=O)N(c2ccccc2)N1c1ccccc1` (stereo not given), for which the cell count is 11300 and 8200 and 12500.
For the compound `CN(C)CCOC(c1ccc(Cl)cc1)c1ccccn1` (stereo not given), the cell count was 9460 and 9580 and 12300.
Consider `N[C@@H](C(=O)N[C@@H]1C(=O)N2C(C(=O)O)=C(Cl)CS[C@H]12)c1ccccc1`, for which the cell count was 9320 and 13200.
On the same count and under the same terms, under `Nc1ncn([C@@H]2O[C@H](CO)[C@@H](O)[C@H]2O)c(=O)n1` stands 1840 and 2660 and 6640; under `NCc1ccc(S(N)(=O)=O)cc1`, 11400 and 8940 and 13400.
Turning to `Cc1ncc([N+](=O)[O-])n1CC(C)O` (stereo not given), the cell count was 9820 and 10000 and 10600.
For `CN1CCCC(n2nc(Cc3ccc(Cl)cc3)c3ccccc3c2=O)CC1` (stereo not given), the cell count is 6060 and 9430 and 10400.
As to `NS(=O)(=O)c1cc2c(cc1C(F)(F)F)NC(Cc1ccccc1)NS2(=O)=O` (stereo not given), the cell count is 10100 and 9580 and 13500.
`COC1=CC(=O)C[C@@H](C)[C@]12Oc1c(Cl)c(OC)cc(OC)c1C2=O`: the cell count is 5720 and 7210 and 9240.
As to `COc1ccc(OC)c(C(O)CNC(=O)CN)c1` (stereo not given), the cell count was 10100 and 9420 and 12900.
As to `OC(CCN1CCCC1)(c1ccccc1)C1CCCCC1` (stereo not given), the cell count is 10400 and 10100 and 12200.
For `C/C=C/C(=O)N(CC)c1ccccc1C`, the cell count is 10100 and 13300 and 9700.
On the same count and under the same terms, under `CCCCCCNC(=O)n1cc(F)c(=O)[nH]c1=O` stands 3110 and 2180; under `CN(C)CCc1c[nH]c2ccc(C[C@H]3COC(=O)N3)cc12`, 13300.
Same read-out and setting: under `Cc1onc(-c2c(Cl)cccc2Cl)c1C(=O)N[C@@H]1C(=O)N2[C@@H]1SC(C)(C)[C@@H]2C(=O)O` stands 10700 and 8620 and 13200; under `CO[C@@]1(NC(=O)Cc2cccs2)C(=O)N2C(C(=O)O)=C(COC(N)=O)CS[C@@H]21`, 10300 and 10400 and 12700; under `CC(C)(C)NCC(O)COc1cccc2c1C[C@H](O)[C@H](O)C2` (stereo not given in full), 10900 and 12900.
In the case of `O=S(=O)(O)CCS`, the cell count is 10500 and 9730 and 12900.

The next assay in a line: compounds altering HSF1 focus formation in cells – imaging, Selleck Cancer Library (AID 1347162; in the data active = plate-normalised HSF1 focus index below about 0.46). The conditions noted are these: human cells, HSF1 nuclear foci imaging, at 10 µM; SSMD: measured here: HSF1 foci SSMD mean; cell count: measured here: cell number; plate-normalised HSF1 focus index: stronger effect = lower value.
`Cc1ccc(-c2cc(C(F)(F)F)nn2-c2ccc(S(N)(=O)=O)cc2)cc1`: the cell count is 5490, the SSMD was -12.9 and the plate-normalised HSF1 focus index is 0.546 (inactive).
Consider `Nc1ncn([C@@H]2O[C@H](CO)[C@@H](O)[C@H]2O)c(=O)n1`, for which the plate-normalised HSF1 focus index is 1.04 (inactive), the cell count came out at 7120 and the SSMD was determined as 1.14.
Turning to `CN(CCOc1ccc(CC2SC(=O)NC2=O)cc1)c1ccccn1` (stereo not given), the plate-normalised HSF1 focus index was 1.15 (inactive), the cell count was 7680 and the SSMD was determined as 2.43.
Regarding `O=c1[nH]cc(F)c(=O)[nH]1`, the plate-normalised HSF1 focus index was 1.12 (inactive), the cell count was found to be 7020 and the SSMD was determined as 2.14.

The next assay can be described thus: blockers of cellular phospholipid synthesis – cell-based, LOPAC library, screen 4, primary screen (AID 1347384; call rule not given here). The conditions noted are these: animal cells, phospholipid biosynthesis inhibition screen; at 10 µM.
Take `OCCN1CCN(CCCN2c3ccccc3Sc3ccc(C(F)(F)F)cc32)CC1`: the compound was classed as inactive.
Still for that read-out and setting: under `NS(=O)(=O)c1cc2c(cc1Cl)NC=NS2(=O)=O` stands “inactive”.
Same read-out and setting: under `Cc1ccc(-c2cc(C(F)(F)F)nn2-c2ccc(S(N)(=O)=O)cc2)cc1` stands “inactive”; under `Cc1ccccc1C(OCCN(C)C)c1ccccc1` (stereo not given), “inactive”.
Still for that read-out and setting: under `COc1cc2nc(N(C)CCCNC(=O)C3CCCO3)nc(N)c2cc1OC` (stereo not given) stands “inactive”; under `Nc1ncn([C@@H]2O[C@H](CO)[C@@H](O)[C@H]2O)c(=O)n1`, “inactive”; under `CCCNCC(O)COc1ccccc1C(=O)CCc1ccccc1` (stereo not given), “inactive”.
For `CCCCCCNC(=O)n1cc(F)c(=O)[nH]c1=O`, the result was inactive.
As for `NC(=O)c1cnccn1`, the compound was classed as inactive.
`Cn1cnc([N+](=O)[O-])c1Sc1ncnc2nc[nH]c12`: the call was inactive.
Take `Clc1ccc2c(c1)C(N1CCNCC1)=Nc1ccccc1O2`: the compound was called inactive.
As to `CCc1cccc2c3c([nH]c12)C(CC)(CC(=O)O)OCC3` (stereo not given), the compound was classed as inactive.
Turning to `O=c1[nH]cc(F)c(=O)[nH]1`, the call was inactive.

The nature of a further assay: MELAS cybrid and Rieske KO viability enhancers – cell-based, MELAS cybrids, Rieske KO mouse fibroblasts, CellTiter-Glo, primary screen (AID 1508586).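 Note: z relative to plate mean and SD of compound and empty wells.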 The conditions noted are these: MELAS cybrid survival, low glucose, CellTiter-Glo 48 h; stronger effect = higher value. (In general: In ATP-based viability assays light output follows the ATP content of the culture.)
With `OCCN1CCN(CCCN2c3ccccc3Sc3ccc(C(F)(F)F)cc32)CC1`, the z-score was -1.28 (inactive) and 0.571 (inactive).
Still for that read-out and setting: under `NS(=O)(=O)c1cc2c(cc1Cl)NC=NS2(=O)=O` stands -0.0786 (inactive) and 0.00114 (inactive).
Still for that read-out and setting: under `O=C1C(CCS(=O)c2ccccc2)C(=O)N(c2ccccc2)N1c1ccccc1` (stereo not given) stands 0.278 (inactive).
Turning to `Cc1ccc(-c2cc(C(F)(F)F)nn2-c2ccc(S(N)(=O)=O)cc2)cc1`, the z-score is -0.312 (inactive) and 1.24 (inactive) and 1.08 (inactive).
As for `CN[C@H]1CC[C@@H](c2ccc(Cl)c(Cl)c2)c2ccccc21`, the z-score was -0.257 (inactive).
As to `Cc1ccccc1C(OCCN(C)C)c1ccccc1` (stereo not given), the z-score is -0.259 (inactive) and -1.08 (inactive).
Regarding `CCc1nc(N)nc(N)c1-c1ccc(Cl)cc1`, the z-score is -0.337 (inactive) and 1.11 (inactive).
Consider `COc1cc2nc(N(C)CCCNC(=O)C3CCCO3)nc(N)c2cc1OC` (stereo not given), for which the z-score was -0.397 (inactive) and -0.012 (inactive).
For the compound `CN(C)CCOC(c1ccc(Cl)cc1)c1ccccn1` (stereo not given), the z-score is 0.0234 (inactive).
The same measure, in the same setting: under `N[C@@H](C(=O)N[C@@H]1C(=O)N2C(C(=O)O)=C(Cl)CS[C@H]12)c1ccccc1` stands 0.0553 (inactive); under `NCc1ccc(S(N)(=O)=O)cc1`, 0.171 (inactive); under `Cc1ncc([N+](=O)[O-])n1CC(C)O` (stereo not given), -0.319 (inactive) and 0.295 (inactive) and -0.342 (inactive).
For `Cc1ccc(C)c(OCCCC(C)(C)C(=O)O)c1`, the z-score was -0.269 (inactive) and 0.233 (inactive) and 0.482 (inactive).
The same measure, in the same setting: under `CN1CCCC(n2nc(Cc3ccc(Cl)cc3)c3ccccc3c2=O)CC1` (stereo not given) stands -0.451 (inactive) and -0.0693 (inactive).
The same measure, in the same setting: under `NS(=O)(=O)c1cc2c(cc1C(F)(F)F)NC(Cc1ccccc1)NS2(=O)=O` (stereo not given) stands 0.478 (inactive); under `COC1=CC(=O)C[C@@H](C)[C@]12Oc1c(Cl)c(OC)cc(OC)c1C2=O`, 1.78 (inactive).
For `Cc1cn([C@H]2C[C@H](N=[N+]=[N-])[C@@H](CO)O2)c(=O)[nH]c1=O`, the z-score is 1.37 (inactive) and 1.42 (inactive).
As for `CN(CCOc1ccc(CC2SC(=O)NC2=O)cc1)c1ccccn1` (stereo not given), the z-score was -0.369 (inactive) and -0.527 (inactive).
In the case of `COc1ccc(OC)c(C(O)CNC(=O)CN)c1` (stereo not given), the z-score is 0.0363 (inactive).
Turning to `OC(CCN1CCCC1)(c1ccccc1)C1CCCCC1` (stereo not given), the z-score is 0.381 (inactive).
Take `NC(=O)N1c2ccccc2CC(=O)c2ccccc21`: the z-score was -0.278 (inactive) and 0.355 (inactive) and 0.309 (inactive).
Still for that read-out and setting: under `CCCNCC(O)COc1ccccc1C(=O)CCc1ccccc1` (stereo not given) stands -0.438 (inactive) and -0.541 (inactive) and -0.854 (inactive); under `C/C=C/C(=O)N(CC)c1ccccc1C`, -0.397 (inactive) and -0.423 (inactive); under `CCCCCCNC(=O)n1cc(F)c(=O)[nH]c1=O`, -0.365 (inactive) and -0.769 (inactive).
Consider `NC(=O)c1cnccn1`, for which the z-score is -0.184 (inactive) and 0.644 (inactive).
As to `CN(C)CCc1c[nH]c2ccc(C[C@H]3COC(=O)N3)cc12`, the z-score is 0.816 (inactive).
On the same count and under the same terms, under `COc1ccccc1OCC(O)COC(N)=O` (stereo not given) stands -0.379 (inactive) and 0.493 (inactive).
Still for that read-out and setting: under `COC(=O)Nc1nc2ccc(C(=O)c3ccccc3)cc2[nH]1` stands 0.18 (inactive) and -0.728 (inactive) and -2.21 (inactive); under `Cn1cnc([N+](=O)[O-])c1Sc1ncnc2nc[nH]c12`, 0.345 (inactive) and 1.98 (active).
`c1ccc2[nH]c(-c3cscn3)nc2c1`: the z-score is -0.164 (inactive) and 2.01 (active).
On the same count and under the same terms, under `Cc1onc(-c2c(Cl)cccc2Cl)c1C(=O)N[C@@H]1C(=O)N2[C@@H]1SC(C)(C)[C@@H]2C(=O)O` stands 0.18 (inactive); under `Clc1ccc2c(c1)C(N1CCNCC1)=Nc1ccccc1O2`, -0.224 (inactive) and 0.465 (inactive); under `CO[C@@]1(NC(=O)Cc2cccs2)C(=O)N2C(C(=O)O)=C(COC(N)=O)CS[C@@H]21`, 0.626 (inactive).
On to `CCc1cccc2c3c([nH]c12)C(CC)(CC(=O)O)OCC3` (stereo not given), for which the z-score was -0.968 (inactive).
For the compound `CC(C)(C)NCC(O)COc1cccc2c1C[C@H](O)[C@H](O)C2` (stereo not given in full), the z-score is 0.625 (inactive).
Same read-out and setting: under `O=S(=O)(O)CCS` stands -0.16 (inactive) and 0.426 (inactive).
With `O=c1[nH]cc(F)c(=O)[nH]1`, the z-score was -0.415 (inactive) and 0.96 (inactive) and 1.17.
